These results are taken from PubChem BioAssay (Tox21).

Unmarked numbers belong to inactive results. Records with an inconclusive call do not appear. Calls of active or inactive are those of the source. Unless noted, calls come from the whole dose curve; as a rule, active = well fitted curve in the direction sought with a large enough effect in the repeat runs; inconclusive = weak or mixed curves; inactive = no such curve, though single readings can be large; an effect the other way counts as inactive or inconclusive.

A short description of assay [1]: qHTS assay for small molecule agonists of the p53 signaling pathway (AID 651631; calls by dose curve; note: nearly all actives have a fitted effect of over 15% in size; note: potency is the fitted concentration of half-maximal effect). The method, boiled down: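 Quantitative high-throughput format: 4,000 p53RE-bla HCT-116 cells/well, 5 h pre-incubation, 16 h compound exposure at 37 °C, 2 h room-temperature substrate step, fluorescence intensity measured.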
On the technique in general: Quantitative high-throughput screening tests each substance at several concentrations.

Assay [2] is described as follows: qHTS assay for small molecules that induce genotoxicity in human embryonic kidney cells expressing luciferase-tagged ATAD5 (AID 651632). Note: nearly all actives have a fitted effect of over 15% in size. The method, boiled down: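 Cells were seeded at 2,000 per well, dosed with compound, and incubated 16 hr at 37C in 5% CO2. Luciferase activity was then quantified after a 30 min room-temperature incubation with Amplite.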
Assay [3] can be described thus: qHTS assay for small molecule agonists of the p53 signaling pathway - cell viability (AID 651633; calls by dose curve; note: nearly all actives have a fitted effect of over 30% in size; note: potency is the fitted concentration of half-maximal effect). The method, boiled down: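 p53RE-bla cells, seeded at 4,000 per well and rested 5 h at 37 C/5% CO2, received compounds in DMSO for 16 h at 37 C. CellTiter-Glo was then added, and luminescence was read after 30 min at room temperature to gauge cytotoxicity.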
Assay [4] in a line: qHTS assay to test for compound auto fluorescence at 590 nm (red) in HepG2 cells (AID 720674). In outline: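 Intrinsic compound fluorescence in the red window (Ex/Em 540/590 nm) is measured in attached HepG2 cells exposed for 1 hr, DMSO vehicle as baseline, benchmarked to Rose Bengal sodium.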
Assay [5] is described as follows: qHTS assay to test for compound auto fluorescence at 535 nm (green) in HepG2 cells (AID 720675).
A short description of assay [6]: qHTS assay to test for compound auto fluorescence at 460 nm (blue) in HEK293 cells (AID 720678). The method, boiled down: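 HEK293 cells (2,000 per well, medium with 10% dialyzed FBS) attached for 4-5 hr at 37C, then received compound and stood overnight at 37C, 5% CO2. Blue fluorescence was read at Ex/Em 405/460 nm and expressed relative to triamterene.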
Assay [7] in a line: qHTS assay to test for compound auto fluorescence at 590 nm (red) in HEK293 cells (AID 720679). The method, boiled down: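 HEK293 cells (2,000/well, medium with 10% dialyzed FBS) attached for 4-5 hr at 37C, received 23 nL compound and were incubated overnight at 37C, 5% CO2. Red fluorescence was then read at 540/590nm Ex/Em, referenced to Rose Bengal sodium.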
A short description of assay [8]: qHTS assay to test for compound auto fluorescence at 535 nm (green) in HEK293 cells (AID 720680).
Assay [9] can be described thus: qHTS assay to test for compound auto fluorescence at 535 nm (green) in HEK293 cell free culture (AID 720682). The method, boiled down: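 Measurement is a direct plate read of green fluorescence (485 nm in, 535 nm out) after compound addition to serum-supplemented DMEM lacking cells, with fluorescein used to express intensities.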
A short description of assay [10]: qHTS assay to test for compound auto fluorescence at 590 nm (red) in HEK293 cell free culture (AID 720683). The method, boiled down:
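Tox21 10K library compounds were pinned into cell-free DMEM with 10% FBS and fluorescence was read at excitation 540 nm. Activity is expressed as Rose Bengal sodium equivalency.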

Assay [11] is described as follows: qHTS assay to test for compound auto fluorescence at 590 nm (red) in HepG2 cell free culture (AID 720684). In outline:
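Readout: intrinsic compound fluorescence at 590 nm emission after 540 nm excitation, scaled to Rose Bengal sodium. Matrix was cell-free MEM with 10% FBS; DMSO vehicle wells served as control.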

A short description of assay [12]: qHTS assay to test for compound auto fluorescence at 460 nm (blue) in HepG2 cell free culture (AID 720685). The method, boiled down:
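Cell-free plates of MEM plus 10% FBS received 23 nL compound or DMSO vehicle; blue-channel (405/460 nm) intensity scored against triamterene as reference fluorophore.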

Assay [13] is described as follows: qHTS assay to test for compound auto fluorescence at 535 nm (green) in HepG2 cell free culture (AID 720686).
A short description of assay [14]: qHTS assay to test for compound auto fluorescence at 460 nm (blue) in HepG2 cells (AID 720687). In outline: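 Cells (2,000/well in MEM with 10% FBS) attached overnight at 37 C, then were exposed to compound or DMSO for 1 hr at 37 C, 5% CO2. Fluorescence read at Ex/Em 405/460 nm, expressed as triamterene-equivalent signal.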
For assay [15], the target named is Glucocorticoid receptor (Homo sapiens) (UniProt P04150). Kind of assay: qHTS assay to identify small molecule agonists of the glucocorticoid receptor (GR) signaling pathway (AID 720691; active = well fitted activation curve with a large enough effect in the signal ratio in the repeat runs, not every such curve was filed as active; the % refers to the signal ratio). The following applies: GR-bla HeLa, beta-lactamase reporter ratio, 18 h; activation: at 62.4 µM (top of the series) unless noted. The method, boiled down:
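Steps: seed GR-bla HeLa cells, incubate 4 h at 37 C/5% CO2; pin-transfer DMSO-dissolved compounds; incubate 18 h at 37 C; add LiveBLAzer B/G FRET substrate; after 2 h at room temperature, measure fluorescence.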

For assay [16] the target is unchanged. Kind of assay: qHTS assay to identify small molecule antagonists of the glucocorticoid receptor (GR) signaling pathway (AID 720692; active = well fitted inhibition curve with a large enough effect in the signal ratio in the repeat runs, not every such curve was filed as active; the % refers to the signal ratio; note: potency is the fitted concentration of half-maximal effect). The method, boiled down:
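Antagonism was scored as loss of dexamethasone-driven (5 nM final) reporter signal in HeLa cells bearing a glucocorticoid response element–beta-lactamase construct, after 18 h compound exposure at 37 C and 2 h FRET substrate loading.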

The nature of assay [17]: qHTS assay for small molecules that induce genotoxicity in human embryonic kidney cells expressing luciferase-tagged ATAD5 - cell viability (AID 651634; calls by dose curve; note: nearly all actives have a fitted effect of over 25% in size). In outline: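 Cells (HEK293T, luciferase-tagged ATAD5) are seeded at 2,000 per well, dosed with compound or DMSO vehicle, and incubated 15.5 hr at 37C and 5% CO2. CellTiter-Fluor is added for 30 min before fluorescence is measured.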

Assay [18] can be described thus: qHTS assay to test for compound auto fluorescence at 460 nm (blue) in HEK293 cell free culture (AID 720681). The method, boiled down:
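Test compounds were pinned into cell-free culture medium (DMEM with 10% FBS) and fluorescence was read directly at Ex/Em 405/460 nm. Signals were expressed as fluorescence equivalents of triamterene, with DMSO vehicle as control.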

Assay [19] is described as follows: qHTS assay for small molecule disruptors of the mitochondrial membrane potential - cell viability (AID 720634; calls by dose curve;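 note: human HepG2 liver cancer cells; nearly all actives have a fitted effect of over 20% in size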). In outline:
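Cytotoxicity was measured by ATP quantitation in HepG2 wells that had first been treated with compound for 1 hr and stained with m-MPI dye; CellTiter-Glo incubation was 30 min at room temperature.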

Glucocorticoid receptor (Homo sapiens), sequence (P04150 whole entry, looked up): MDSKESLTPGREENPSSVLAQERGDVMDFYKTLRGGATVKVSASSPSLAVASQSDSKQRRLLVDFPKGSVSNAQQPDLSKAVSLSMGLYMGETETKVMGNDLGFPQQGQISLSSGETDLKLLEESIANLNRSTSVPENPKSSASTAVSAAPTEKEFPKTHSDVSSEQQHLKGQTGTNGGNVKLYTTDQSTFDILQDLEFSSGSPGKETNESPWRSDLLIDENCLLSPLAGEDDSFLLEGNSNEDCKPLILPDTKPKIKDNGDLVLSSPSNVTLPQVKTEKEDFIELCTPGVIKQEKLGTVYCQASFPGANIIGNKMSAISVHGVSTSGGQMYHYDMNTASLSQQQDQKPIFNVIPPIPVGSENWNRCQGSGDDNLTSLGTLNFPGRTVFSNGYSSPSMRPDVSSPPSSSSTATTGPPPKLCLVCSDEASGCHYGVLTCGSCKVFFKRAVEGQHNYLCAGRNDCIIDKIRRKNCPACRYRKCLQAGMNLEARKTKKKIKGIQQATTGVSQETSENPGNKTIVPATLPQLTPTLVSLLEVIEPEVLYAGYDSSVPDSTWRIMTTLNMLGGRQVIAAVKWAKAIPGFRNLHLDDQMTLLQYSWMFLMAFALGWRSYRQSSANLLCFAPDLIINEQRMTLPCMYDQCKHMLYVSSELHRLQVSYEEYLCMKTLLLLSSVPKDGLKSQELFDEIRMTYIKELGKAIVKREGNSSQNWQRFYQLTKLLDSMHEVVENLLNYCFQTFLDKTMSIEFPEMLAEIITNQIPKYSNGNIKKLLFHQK

In the case of `CC(C)OC(=O)C(C)N(C(=O)c1ccccc1)c1ccc(F)c(Cl)c1` (centres undefined), the Potency result in assay [1], in assay [2], in assay [3], in [4], in assay [5] and in [7] was “inactive” each time. The Potency entry in [10], in assay [11], in assay [13] and in [15] was “inactive” each time. Further, the molecule was classed as inactive in assay [6], in assay [8], in [9], in assay [12] and in [14]. For the same molecule, the Potency in assay [16] is 43.6 µM (active).

`Nc1c(CC(=O)O)cccc1C(=O)c1ccc(Br)cc1`: the Potency result in assay [1], in [2], in [3], in assay [17], in assay [4] and in assay [7] was “inactive” throughout. The Potency entry in [10], in [11] and in [13] was “inactive” throughout. Besides, the result in assay [6], in assay [8], in assay [18], in assay [9], in [12] and in [14] was inactive.

Turning to `O=[N+]([O-])c1cccc(S(=O)(=O)O)c1`, the Potency result in assay [1], in assay [2], in assay [3], in assay [17], in [5] and in assay [7] was “inactive” in each case. For the same molecule, the Potency result in [10], in [11], in assay [13], in assay [15] and in assay [16] was “inactive” throughout. In addition, the molecule was classed as inactive in assay [6], in [8], in assay [18], in [9] and in assay [14].

For `CN(C)c1ccc(C(c2ccccc2)c2ccc(N(C)C)cc2)cc1`, the Potency result in assay [1], in assay [2], in assay [3], in assay [17], in assay [4] and in [5] was “inactive” throughout. The Potency entry in assay [11] and in assay [13] was “inactive” each time. Moreover, the molecule was called inactive in [6], in assay [8], in [18], in [9], in [12] and in assay [14].

Consider `O=C(Nc1ccc(S(=O)(=O)N2CCOCC2)cc1)c1cc(Cl)ccc1NS(=O)(=O)c1ccc(Cl)s1`, for which the Potency in assay [1] was 26.6 µM (active); in [3] it was 9.44 µM (active); in assay [16] it was 26.8 µM (active). For the same molecule, the Potency entry in assay [2], in assay [19], in [4], in [5], in assay [10] and in assay [11] was “inactive” in each case. Also, the Potency result in assay [13] and in assay [15] was “inactive” each time. Moreover, the outcome in assay [6], in [8], in assay [9], in assay [12] and in [14] was inactive.

Turning to `CCCCCCCN`, the Potency entry in assay [1], in [2], in [3], in [17], in assay [4] and in assay [7] was “inactive” throughout. Moreover, the Potency entry in assay [10], in assay [11], in assay [13], in assay [15] and in [16] was “inactive” each time. The result in [6], in assay [8], in [18], in [12] and in assay [14] was inactive.

Turning to `COc1ccc(C)cc1[N+](=O)[O-]`, the Potency entry in assay [1], in assay [2], in assay [17], in assay [19], in [4] and in assay [5] was “inactive” throughout. Besides, the Potency entry in [7], in assay [11], in [13] and in assay [15] was “inactive” in each case. The molecule was called inactive in assay [6], in assay [8], in assay [18], in assay [9], in assay [12] and in [14].

As for `O=P(O)(OCc1ccccc1)OCc1ccccc1`, the Potency result in [1], in assay [2], in assay [17], in [19], in assay [4] and in [5] was “inactive” in each case. Also, the Potency result in [7], in [10], in assay [11] and in assay [13] was “inactive” each time. Besides, the outcome in assay [6], in [8], in [18], in [9] and in assay [14] was inactive.
